Results from PubChem BioAssay (EPA / NIEHS).
Records with an inconclusive call do not appear. Active and inactive are the calls of the source. How the source made its calls: active means hit-call score of the fitted dose curve at least 0.9, where 1 is the maximum; inconclusive means response in the unintended direction; inactive means score below 0.9.

Each compound was assayed against human Acetylcholinesterase (AChE), ACHE (gene 43) (UniProt P22303) (assay: NVS_ENZ_hAChE: NovaScreen (NVS) Enzymatic Assay for human Acetylcholinesterase (AChE) (AID 2283129)).
Chain of human Acetylcholinesterase (AChE), ACHE (gene 43) (P22303 whole entry, looked up): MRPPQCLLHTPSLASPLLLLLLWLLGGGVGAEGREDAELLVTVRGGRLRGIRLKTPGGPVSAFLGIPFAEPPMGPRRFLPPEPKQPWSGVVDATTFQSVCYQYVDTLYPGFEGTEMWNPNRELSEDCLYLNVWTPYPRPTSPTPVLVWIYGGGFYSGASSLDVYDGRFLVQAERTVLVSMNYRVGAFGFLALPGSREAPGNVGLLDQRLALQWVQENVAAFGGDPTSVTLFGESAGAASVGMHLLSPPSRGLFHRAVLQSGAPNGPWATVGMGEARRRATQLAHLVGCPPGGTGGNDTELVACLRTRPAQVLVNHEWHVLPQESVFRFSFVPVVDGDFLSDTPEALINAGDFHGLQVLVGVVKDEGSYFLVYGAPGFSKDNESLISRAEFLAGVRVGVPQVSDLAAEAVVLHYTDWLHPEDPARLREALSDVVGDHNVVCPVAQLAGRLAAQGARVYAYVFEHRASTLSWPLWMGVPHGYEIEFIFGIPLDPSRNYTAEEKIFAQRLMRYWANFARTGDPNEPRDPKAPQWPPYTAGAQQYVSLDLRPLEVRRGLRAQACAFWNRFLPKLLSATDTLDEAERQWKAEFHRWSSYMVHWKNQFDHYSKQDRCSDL
Summary of the method: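 Cell-free colorimetric enzyme-activity assay; compounds read 0.33 hour after dosing, loss of signal vs DMSO baseline. Primary screen in duplicate at 25 uM single concentration, with active compounds retested in concentration series.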
`N#CN=C1SCCN1Cc1ccc(Cl)nc1` was tested, and the AC50 was 19.6 µM (active).
In the case of `COP(=S)(OC)SCn1nnc2ccccc2c1=O`, the outcome is reported as “inactive”.
With `CCNC(=O)NC(=O)C(C#N)=NOC` the outcome was “inactive”.
For `N#Cc1c[nH]cc1-c1cccc2c1OC(F)(F)O2`, the outcome was “inactive”.
`CNC(=O)Oc1cccc2ccccc12` was tested, and the AC50 was 25 µM (active).
For `CC1(C)CON(Cc2ccccc2Cl)C1=O`, the outcome was “inactive”.
In the case of `CCC(C)n1c(=O)[nH]c(C)c(Br)c1=O` (stereo not drawn), the outcome is reported as “inactive”.

What follows are compounds tested against Caspase-1 (Homo sapiens) (UniProt P29466) (assay: NVS_ENZ_hCASP1: NovaScreen (NVS) Enzymatic Assay for human Caspase 1 (CASP1) (AID 2283132)).
Chain of Caspase-1 (Homo sapiens) (P29466 whole entry, looked up): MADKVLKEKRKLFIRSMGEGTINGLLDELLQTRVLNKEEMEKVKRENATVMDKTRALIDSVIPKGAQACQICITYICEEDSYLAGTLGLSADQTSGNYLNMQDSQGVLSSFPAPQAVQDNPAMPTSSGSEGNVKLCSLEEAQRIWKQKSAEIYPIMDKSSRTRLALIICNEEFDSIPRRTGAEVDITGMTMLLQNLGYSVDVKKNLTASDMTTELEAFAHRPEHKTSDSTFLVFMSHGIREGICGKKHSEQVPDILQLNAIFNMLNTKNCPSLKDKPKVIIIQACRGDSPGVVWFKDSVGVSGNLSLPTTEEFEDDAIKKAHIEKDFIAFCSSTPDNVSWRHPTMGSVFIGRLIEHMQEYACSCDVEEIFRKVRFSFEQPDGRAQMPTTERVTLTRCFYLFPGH
Experimental: NVS_ENZ_hCASP1 is a biochemical, single-readout assay that uses extracted gene-proteins from E. coli in a cell-free assay. Measurements were taken 1 hour after chemical dosing in a 96-well plate.NVS_ENZ_hCASP1 is one of one assay component(s) measured or calculated from the NVS_ENZ_hCASP1 assay. It is designed to make measurements of enzyme activity, a form of enzyme reporter, as detected with fluorescence intensity signals by Fluorescence technology.Data from the assay component NVS_ENZ_hCASP1 was analyzed into 1 assay endpoint. This assay endpoint, NVS_ENZ_hCASP1, was analyzed in the positive analysis fitting direction relative to DMSO as the negative control and baseline of activity. Using a type of enzyme reporter, loss-of-signal activity can be used to understand changes in the enzymatic activity as they relate to the gene CASP1. Furthermore, this assay endpoint can be referred to as a primary readout, because this assay has produced multiple assay endpoints where this one serves a enzymatic activity function. To generalize the intended target to other relatable targets, this assay endpoint is annotated to the protease intended target family, where the subfamily is cysteine protease.
Binding assays used specific radioligands (tritiated, iodinated) with non-radioactive competitive displacement ligands in agonist or antagonist protocols (as indicated) and various reference compounds and inhibitors to titrate specific binding to receptors and transporters. Most enzyme assays (CYPs, kinases, phosphatases, proteases, HDACs) used recombinant protein and specific substrates (fluorescence mostly, some colorimetric and radioactive) and inhibitors, followed by a biochemical separation of substrate and product. All assays for the biochemical HTS were initially run in duplicate at a single concentration (10 uM for CYP450 assays and 25 uM for all others). Assay-chemical combinations meeting a pre-defined threshold (e.g., 30% inhibition and other criteria defined below) were then run in singleton concentration-response format with maximum concentration of 20 uM for CYPs and 50 uM for all others. Each assay was run with positive and negative controls, and concurrent controls on every plate. The follow-up (secondary) screen tested active chemical-pairs in concentration series, as well as a few additional assays not tested in the primary screen, some selected negative inactives, and several cases re-run in the concentration series for confirmatory purposes.
With `COC(=O)c1c(C(F)F)nc(C(F)(F)F)c(C2=NCCS2)c1CC(C)C` the outcome was “inactive”.
In the case of `COc1cc(OC)nc(NC(=O)NS(=O)(=O)c2ncccc2OCC(F)(F)F)n1`, the outcome is reported as “inactive”.
For `CCN(CC)C(=O)C(C)Oc1cccc2ccccc12` (stereo not drawn), the outcome was “inactive”.
`O=c1n(Cl)c(=O)n(Cl)c(=O)n1Cl` was tested, and the outcome was “inactive”.
`CC(C)=CC1C(C(=O)OCc2coc(Cc3ccccc3)c2)C1(C)C` (stereo not drawn) was tested, and the outcome was “inactive”.
With `CCNP(=S)(OC)O/C(C)=C/C(=O)OC(C)C` (stereo not drawn) the outcome was “inactive”.
